Hits are enriched below; roughly 3.7% of the tested compounds scored in any of these assays.
PfHsp90 set2 = reduces growth (ATP signal) of yeast expressing P. falciparum Hsp90; S. cerevisiae expressing PfHsp90, BacTiter-Glo ATP, 48 h; yeast lacking PDR1 and PDR3 efflux regulators; inhibition, % at 9.4 µM; 0.32% of 310,000 active; AID 504621;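 active = every replicate shows inhibition above about 80%, whatever the replicate mean, limit read from the data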
Rce1 inh = yeast Ras-converting enzyme inhibition; yeast membranes, quenched prenylated peptide cleavage fluorescence; calls only; Q03530; 0.27% of 290,000 active;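 active = fall in fluorescence gain of 50% or more versus controls, with final raw signal at or below 3038400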
Target sequence (Q03530 whole entry, looked up): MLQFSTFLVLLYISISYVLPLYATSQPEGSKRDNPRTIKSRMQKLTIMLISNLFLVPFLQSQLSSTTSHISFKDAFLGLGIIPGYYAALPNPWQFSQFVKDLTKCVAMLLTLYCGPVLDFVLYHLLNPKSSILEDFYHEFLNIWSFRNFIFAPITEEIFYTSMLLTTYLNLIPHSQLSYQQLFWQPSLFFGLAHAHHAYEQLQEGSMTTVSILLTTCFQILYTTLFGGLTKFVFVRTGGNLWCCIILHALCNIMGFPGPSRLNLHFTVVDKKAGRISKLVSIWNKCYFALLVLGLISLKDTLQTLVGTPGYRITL
tim10-1 inh = growth inhibitors of tim10-1 mutant yeast; 2.2% of 330,000 active; S. cerevisiae tim10-1 ts strain growth, BacTiter-Glo, 24 h; inhibition, % at 20 µM;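 active = inhibition of at least 40%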;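 also: mutant grown at 25 °C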
tim23-1 inh = inhibits growth of tim23-1 mutant yeast; S. cerevisiae tim23-1 growth, BacTiter-Glo luminescence, 24 h; 1.3% of 330,000 active; inhibition, % at 20 µM;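 active = growth inhibition of the mutant yeast at or above 50%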;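 also: temperature-sensitive mutant grown at 25 °C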
TIM10 inh = growth inhibitors of TIM10 yeast strain | S. cerevisiae TIM10 strain growth, BacTiter-Glo luminescence, 24 h | inhibition, % at 10 µM | 1.4% of 330,000 active;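 active = inhibition of 40% or more at the single tested concentration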;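 also: wild-type TIM10 isogenic control strain grown at permissive 25 °C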
tim10-1 confirm = tim10-1 yeast growth inhibition, confirmed. shares compounds with tim10-1 inh. AID 463213. inhibition, % at 20 µM. S. cerevisiae tim10-1 ts strain growth, BacTiter-Glo, 24 h. 56% of 7,400 active;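 active = inhibition of yeast growth at or above a set limit in either of two repeat tests at 20 µM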;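 also: tim10-1 mutant grown at permissive 25 °C to find synthetic lethal compounds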
TIM10 conf = confirmation of TIM10 yeast growth inhibitors. shares compounds with TIM10 inh. S. cerevisiae tim10 strain growth, BacTiter-Glo luminescence, 24 h. inhibition, % at 10 µM. 63% of 4,600 active. AID 463215;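 active = inhibition of yeast growth at or above a set limit in either of two replicates at 10 µM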; also: this counterscreen used the strain with wild-type TIM10
tim23-1 confirm = tim23-1 yeast growth inhibition, confirmed. shares compounds with tim23-1 inh. S. cerevisiae tim23-1 growth, BacTiter-Glo luminescence, 24 h. inhibition, % at 20 µM. 83% of 4,400 active. AID 463218;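 active = inhibition above about 39% in either of two replicate wells at 20 µM, limit read from the data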;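 also: temperature-sensitive tim23-1 mutant grown at 25 °C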
Large screens that a line does not name were inactive (follow-up assays come after a bar, where shown).

CCOC(=O)C(C)CC(C)C(=O)N1CCOCCOCCN(C(=O)C(C)CC(C)C(=O)OCC)CCOCC1 (configuration not stated)	none (no result: PfHsp90 set2)
CCOc1ccc(C(=O)/C=C/c2cn(CN3CCN(C)CC3)c3ccccc23)cc1	tim10-1 inh 40.2, tim23-1 inh 67.8 (no result: Rce1 inh) | tim10-1 confirm inactive | tim23-1 confirm 51.0
CC(C)[C@H]1COC(NC2=N[C@@H](C(C)C)CO2)=N1	none
COc1ccc([N+](=O)[O-])c(S(=O)(=O)c2ccccc2)n1	tim10-1 inh 50, tim23-1 inh 77 (no result: PfHsp90 set2) | tim10-1 confirm 46 | tim23-1 confirm 47
Cc1cccc(/C(N)=N/OC(=O)c2cccs2)c1	tim10-1 inh 64.6, tim23-1 inh 81.3, TIM10 inh 79.0 | tim10-1 confirm 56.6 | TIM10 conf 72.7 | tim23-1 confirm 75.5
CCc1ccccc1NCC(=O)Nc1ccc(Cl)c(C(F)(F)F)c1	tim10-1 inh 68.3, tim23-1 inh 51.7, TIM10 inh 47.9 | tim10-1 confirm 54.2 | TIM10 conf inactive | tim23-1 confirm 57.1
O=C(CNC(=O)c1ccc(Br)o1)NCC1COc2ccccc2O1 (configuration not stated)	none (no result: Rce1 inh)
O=C(N/N=C/c1ccccc1O)NC12CC3CC(CC(C3)C1)C2	tim10-1 inh 44.4, tim23-1 inh 71.3 | tim10-1 confirm 36.5 | tim23-1 confirm 67.8
COC(=O)c1ccccc1NC(=O)CCCn1nc([N+](=O)[O-])c(Br)c1C	none
CC(C)(C)c1ccc(C(=O)O/N=C(\N)c2ccccc2)cc1	tim10-1 inh 57.2, tim23-1 inh 83.5, TIM10 inh 82.5 | tim10-1 confirm 45.0 | TIM10 conf 91.8 | tim23-1 confirm 78.5
S=C(NCc1ccc(Cl)cc1)Nc1ccc(Cl)cc1Cl	none
NC(=O)c1ccc(C(F)(F)F)cn1	none
CCOc1ccc(N=C/C=C/c2ccccc2)c(O)c1	none
Cc1ccc(OCC(=O)N/N=C/c2ccc([N+](=O)[O-])o2)cc1	tim10-1 inh 43.7, tim23-1 inh 50.9, TIM10 inh 46.8 | tim10-1 confirm 47.3 | TIM10 conf 50.1 | tim23-1 confirm inactive
COC(=O)c1ccc2c(c1)C(C)(C)C(/C=C/c1ccccc1O)=[N+]2C	tim10-1 inh 65.1, tim23-1 inh 65.9, TIM10 inh 56.5 (no result: Rce1 inh) | tim10-1 confirm 57.2 | TIM10 conf 53.0 | tim23-1 confirm 71.3
Oc1c(N=Nc2ccccn2)ccc2ccccc12	tim10-1 inh 72.1, tim23-1 inh 52.8, TIM10 inh 41.5 (no result: PfHsp90 set2) | tim10-1 confirm 53.2 | TIM10 conf 46.0 | tim23-1 confirm 75.6
Cc1c(Nc2nc(-c3ccccc3)cs2)c(=O)n(-c2ccccc2)n1C	none
COc1ccc(-c2nc(SCC(=O)NC3CCCCC3)n[nH]2)cc1	none
Cc1nnnn1/C(=C\c1ccccc1)C(=O)OCC(=O)NC1CCCCC1	tim10-1 inh 47, tim23-1 inh 54, TIM10 inh 41 | tim10-1 confirm 35 | TIM10 conf 50 | tim23-1 confirm 47
O=C(N/N=C/c1ccc([N+](=O)[O-])o1)c1cn2ccc3ccccc3c2n1	tim10-1 inh 59.4, tim23-1 inh 73.7, TIM10 inh 59.6 (no result: Rce1 inh) | tim10-1 confirm 72.2 | TIM10 conf 78.3 | tim23-1 confirm inactive
CC1=C(C#N)c2nc(N)c(C#N)c(C)c2/C1=C\c1ccc(C)cc1	tim10-1 inh 73.3, tim23-1 inh 55.9, TIM10 inh 82.2 (no result: PfHsp90 set2) | tim10-1 confirm 89.9 | TIM10 conf inactive | tim23-1 confirm 68.3
O=c1nc2s/c(=C\c3ccco3)c(=O)n2nc1Cc1ccc(F)cc1	tim10-1 inh 70.6, tim23-1 inh 53.3, TIM10 inh 78.1 | tim10-1 confirm 75.6 | TIM10 conf 79.6 | tim23-1 confirm inactive
O=c1[nH]c(NCCCO)nc2c1C1(CCCC1)Cc1ccccc1-2	none
CCN(CC)c1ccc(/C=N/NC(=O)c2nnn(-c3nonc3N)c2C(C)C)c(O)c1	tim10-1 inh 72, tim23-1 inh 62, TIM10 inh 60 | tim10-1 confirm inactive | TIM10 conf 66 | tim23-1 confirm 61
Oc1c(Br)cc(Br)cc1/C=N/n1c(-c2ccccc2)n[nH]c1=S	tim10-1 inh 66, tim23-1 inh 80 | tim10-1 confirm 50 | tim23-1 confirm 88
CC(=O)Nc1ccc(N=Cc2c(O)c(C(=O)Nc3ccccc3)cc3ccccc23)cc1	tim10-1 inh 48.8, tim23-1 inh 64.4, TIM10 inh 62.6 (no result: PfHsp90 set2) | tim10-1 confirm inactive | TIM10 conf inactive | tim23-1 confirm inactive
CCc1noc(C)c1C(=O)NNC(=O)c1cc(OC)cc(OC)c1	none (no result: Rce1 inh)
COc1ccc(/C=N/NC(=O)c2cc3cc(OC)c(OC)cc3[nH]2)cc1	none
C=CCNC(=O)/C(C#N)=C/c1c(C)nn(-c2ccc(Cl)cc2)c1Cl	tim10-1 inh 62.7, tim23-1 inh 56.0, TIM10 inh 57.5 | tim10-1 confirm 59.1 | TIM10 conf 63.4 | tim23-1 confirm 65.8
CCCC(=O)Nc1ccc(C(=O)N/N=C/c2ccc([N+](=O)[O-])o2)cc1	none
Cc1ccccc1C1C(C#N)=C2N=C(N)c3c(sc4c3CCCCC4)N2C2=C1C(=O)CCC2 (configuration not stated)	none (no result: PfHsp90 set2)
COc1ccc(C(=O)/C=C/c2cn(CN3CCN(C)CC3)c3ccccc23)cc1	none (no result: Rce1 inh)
CCCCCCC(=O)N/N=C/c1ccc(Br)cc1	tim10-1 inh 50.5, tim23-1 inh 72.6 | tim10-1 confirm 32.6 | tim23-1 confirm 72.9
Cc1sc(N)nc1-c1ccc(Oc2ccccc2)cc1	tim10-1 inh 40.3, tim23-1 inh 69.3 | tim10-1 confirm 50.5 | tim23-1 confirm 57.0
N/C(=N\OC(=O)c1ccc(Cl)cc1Cl)c1ccccn1	tim10-1 inh 41.1, tim23-1 inh 76.4, TIM10 inh 72.0 | tim10-1 confirm inactive | TIM10 conf 75.2 | tim23-1 confirm 70.3
Fc1ccc(Nc2nnc(C(F)(F)F)s2)cc1Cl	tim10-1 inh 68.8, tim23-1 inh 77.2, TIM10 inh 55.8 | tim10-1 confirm 83.5 | TIM10 conf 41.6 | tim23-1 confirm 85.2
CC(=O)Nc1ccc(S(=O)(=O)N[C@@H](C)C(=O)OCC(=O)NC2CCCC2)cc1	none (no result: Rce1 inh)

Source: PubChem
